For part of these data: Measured potencies and affinities stand elsewhere. The source made the active and inactive calls.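 Rule for the calls, unless noted: active = signal rise over 3 SD above mean of control wells given weak agonist, in both repeats and first screen; inactive = the rest.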
Tests used:
[1] = tested on: TRPC4 beta (transient receptor potential cation channel C4), mouse; assay: activators of mouse TRPC4 channel, confirmation, cell-based, Fluo4 calcium, HEK293 TRPC4beta/mu-opioid, duplicates, 10 µM (AID 2426;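 active = fluorescence ratio normalized to control raised more than 50% in primary screen plus both repeat runs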); conditions: Fluo4 calcium fluorescence, at 10 µM; active compounds read high
[2] = tested on: transient receptor potential cation channel C4 beta (TRPC4), mouse; assay: activators of mouse TRPC4 channel, confirmation, cell-based, second round, Fluo4, HEK293 TRPC4beta/mu-opioid, 1 µM (AID 2461;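 active = primary screen active and over 50% activation in each of two duplicate runs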); conditions: Fluo4 calcium fluorescence, at 1 µM; active compounds read high
[3] = tested on: TRPC4 (transient receptor potential cation channel C4 beta), mouse; assay: positive allosteric modulators of mouse TRPC4, confirmation, cell-based, second round, Fluo-4, HEK293 TRPC4beta/mu-opioid, 1 µM (AID 2554;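 active = primary screen hit whose fluorescence ratio, in both repeats, exceeds the weak agonist control mean by 3 SD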); conditions: DAMGO EC20, Fluo-4 calcium flux, at 1 µM; active compounds read high
[4] = tested on: TRPC4 beta (transient receptor potential cation channel C4), mouse; assay: positive allosteric modulators of mouse TRPC4, confirmation, cell-based, Fluo-4, HEK293 TRPC4beta/mu-opioid (AID 2555;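 active = primary screen hit whose calcium fluorescence ratio, in both repeats, exceeds the weak agonist control mean by 3 SD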); conditions: DAMGO EC20, Fluo-4 calcium flux, at 10 µM; active compounds read high
[5] = target: Short transient receptor potential channel 4 (Mus musculus) (UniProt Q9QUQ5); assay: inhibitors of mouse TRPC4 channel, confirmation, cell-based, Fluo4, HEK293 TRPC4beta/mu-opioid (AID 2636;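 active = calcium signal cut by more than 3 SD below the full-agonist control yet still positive, in both repeats and the earlier primary screen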); conditions: DAMGO, Fluo4 calcium flux, at 10 µM; active compounds read high
Chain of Short transient receptor potential channel 4 (Mus musculus) (Q9QUQ5 whole entry, looked up): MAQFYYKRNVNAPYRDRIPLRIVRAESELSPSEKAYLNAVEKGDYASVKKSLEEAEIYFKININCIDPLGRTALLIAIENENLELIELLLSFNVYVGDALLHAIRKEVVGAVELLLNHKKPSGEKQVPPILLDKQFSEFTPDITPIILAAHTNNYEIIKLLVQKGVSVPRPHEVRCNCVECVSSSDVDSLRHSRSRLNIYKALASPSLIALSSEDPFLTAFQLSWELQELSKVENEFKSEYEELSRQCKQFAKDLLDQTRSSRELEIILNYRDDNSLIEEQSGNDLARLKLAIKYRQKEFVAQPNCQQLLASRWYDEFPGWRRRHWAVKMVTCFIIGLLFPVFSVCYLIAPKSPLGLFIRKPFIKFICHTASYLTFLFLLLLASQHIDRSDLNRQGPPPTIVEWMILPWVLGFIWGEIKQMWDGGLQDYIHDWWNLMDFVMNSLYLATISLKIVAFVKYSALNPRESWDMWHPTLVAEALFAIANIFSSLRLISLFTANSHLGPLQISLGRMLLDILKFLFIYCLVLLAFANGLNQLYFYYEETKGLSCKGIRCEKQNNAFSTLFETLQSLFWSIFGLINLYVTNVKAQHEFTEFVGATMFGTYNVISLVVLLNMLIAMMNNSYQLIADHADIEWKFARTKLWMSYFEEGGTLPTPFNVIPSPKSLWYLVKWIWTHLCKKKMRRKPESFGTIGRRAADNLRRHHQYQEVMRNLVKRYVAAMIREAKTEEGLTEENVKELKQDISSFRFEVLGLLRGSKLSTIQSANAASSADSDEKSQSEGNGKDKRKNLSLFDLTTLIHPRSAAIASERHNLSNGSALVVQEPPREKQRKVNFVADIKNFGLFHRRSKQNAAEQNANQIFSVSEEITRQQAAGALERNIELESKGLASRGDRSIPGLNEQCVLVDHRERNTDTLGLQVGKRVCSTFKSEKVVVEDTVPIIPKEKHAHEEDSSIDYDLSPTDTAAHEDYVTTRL

[6] = target: Short transient receptor potential channel 4 (Mus musculus) (UniProt Q9QUQ5); assay: inhibitors of mouse TRPC4 channel, confirmation, cell-based, second round, Fluo4, HEK293 TRPC4beta/mu-opioid, 1 µM (AID 2637;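 active = calcium signal ratio cut to more than 3 SD under the fully stimulated control mean yet still positive, in both repeats and the primary screen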); conditions: Fluo4 calcium flux, DAMGO, at 1 µM; active compounds read high
[7] = target: Short transient receptor potential channel 4 (Mus musculus) (UniProt Q9QUQ5); assay: mouse TRPC4 channel activators, dose response, cell-based, HEK293 TRPC4/mu-opioid, Fluo-4 calcium (AID 434937;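 active = primary screen activator hit with a dose response curve and TRPC4 channel activation at any tested dose; inactive = no activation, no dose response, or not a primary hit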)
[8] = target: Short transient receptor potential channel 4 (Mus musculus) (UniProt Q9QUQ5); assay: TRPC4 positive allosteric modulators, dose response, cell-based, HEK293 TRPC4/mu-opioid, Fluo-4 calcium, EC20 DAMGO (AID 434941;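 active = earlier screen potentiator hit that boosts the TRPC4 ion channel at some dose, with a dose response; inactive = no potentiation, no dose response, or not a prior hit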;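 note: calcium entry triggered by an EC20 dose of DAMGO at the co-expressed mu-opioid receptor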)
[9] = target: Short transient receptor potential channel 4 (Mus musculus) (UniProt Q9QUQ5); assay: mouse TRPC4 channel inhibitors, dose response, cell-based, HEK293 TRPC4/mu-opioid, Fluo-4 calcium (AID 434942;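 active = primary screen inhibitor hit that blocks the TRPC4 channel at some tested dose, yielding a dose curve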)
[10] = target: Short transient receptor potential channel 6 (Mus musculus) (UniProt Q61143); assay: inhibition of mouse TRPC6 channel, confirmation, selectivity assay for TRPC4 inhibitor project, cell-based, HEK293, membrane potential dye, duplicate (AID 434948;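 active = active in primary screen and both duplicates, each dropping signal beyond three positive-control SD with fluorescence still positive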); conditions: HEK293 TRPC6, membrane potential dye fluorescence, at 10 µM, stimulated with maximal-effect acetylcholine; active compounds read high
Chain of Short transient receptor potential channel 6 (Mus musculus) (Q61143 whole entry, looked up): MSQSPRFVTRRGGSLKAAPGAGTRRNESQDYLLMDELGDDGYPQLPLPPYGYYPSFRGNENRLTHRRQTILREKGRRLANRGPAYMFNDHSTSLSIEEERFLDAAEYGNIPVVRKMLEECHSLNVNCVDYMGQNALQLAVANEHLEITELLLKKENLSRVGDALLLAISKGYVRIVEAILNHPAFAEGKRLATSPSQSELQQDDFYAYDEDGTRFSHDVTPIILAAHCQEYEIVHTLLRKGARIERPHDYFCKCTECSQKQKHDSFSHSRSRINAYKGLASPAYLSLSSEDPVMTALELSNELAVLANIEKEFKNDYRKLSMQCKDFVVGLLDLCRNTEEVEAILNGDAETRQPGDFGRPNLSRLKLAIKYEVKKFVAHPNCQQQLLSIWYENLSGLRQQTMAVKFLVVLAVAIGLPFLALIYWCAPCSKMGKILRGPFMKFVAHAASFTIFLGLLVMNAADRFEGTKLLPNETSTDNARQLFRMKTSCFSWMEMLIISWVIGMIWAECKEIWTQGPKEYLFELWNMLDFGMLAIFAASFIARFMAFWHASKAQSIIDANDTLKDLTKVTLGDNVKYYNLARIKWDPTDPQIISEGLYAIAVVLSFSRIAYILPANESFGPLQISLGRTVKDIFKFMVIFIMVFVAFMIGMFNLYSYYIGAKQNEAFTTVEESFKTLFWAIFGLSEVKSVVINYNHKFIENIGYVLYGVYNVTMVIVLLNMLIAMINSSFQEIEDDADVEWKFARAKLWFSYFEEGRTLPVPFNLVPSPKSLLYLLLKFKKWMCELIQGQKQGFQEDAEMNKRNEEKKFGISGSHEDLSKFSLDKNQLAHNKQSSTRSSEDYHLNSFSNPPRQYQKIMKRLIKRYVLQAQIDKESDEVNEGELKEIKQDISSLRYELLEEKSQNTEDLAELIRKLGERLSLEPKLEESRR

[11] = target: Short transient receptor potential channel 6 (Mus musculus) (UniProt Q61143); assay: activation of mouse TRPC6 channel, confirmation, selectivity assay for TRPC4 activator project, cell-based, HEK293, membrane potential dye, duplicate (AID 434950;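 active = membrane potential signal rise above negative control mean plus 3 SD in both duplicates, also active in the earlier TRPC4 screen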); conditions: HEK293 TRPC6, membrane potential fluorescence, at 10 µM; active compounds read high
[12] = target: Short transient receptor potential channel 6 (Mus musculus) (UniProt Q61143); assay: TRPC6 potentiation by TRPC4 potentiator hits, confirmation, selectivity assay for TRPC4 potentiator project, HEK293 cells, membrane potential dye, duplicate (AID 434952;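 active = compound raising the membrane signal above positive-control mean plus 3 SD in both repeats, and a primary screen hit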); conditions: HEK293 TRPC6, membrane potential dye fluorescence, at 10 µM, maximal acetylcholine added after compound; active compounds read high
[13] = target: Short transient receptor potential channel 4 (Mus musculus) (UniProt Q9QUQ5); assay: calcium flux activators in TRPC4/5HT1a cells, counter-screen for TRPC4 activator project, cell-based, second counter screen, HEK293 TRPC4/5HT1a, Fluo-4 (AID 434977;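 active = calcium signal rise above buffer-control mean plus 5 SD in both duplicates, and also a hit in the primary screen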); conditions: Fluo-4 calcium flux, at 10 µM; active compounds read high
[14] = calcium flux inhibitors in TRPC4/5HT1a cells, confirmation, counter-screen for TRPC4 inhibitor project, cell-based, second counter screen, HEK293 TRPC4/5HT1a, Fluo-4 (AID 434978;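 active = primary screen active whose calcium signal fell more than 3 SD beyond the full-serotonin control mean in both duplicate plates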;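 note: serotonin given first at submaximal then at maximal dose after compound preincubation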); conditions: Fluo-4 calcium flux, at 10 µM, serotonin added to trigger calcium flux; active compounds read high
[15] = tested on: TRPC4 (mouse), co-expressed with 5HT1a in HEK293; assay: calcium flux potentiators in TRPC4/5HT1a cells, confirmation, counter-screen for TRPC4 potentiator project, cell-based, second counter screen, HEK293 TRPC4/5HT1a, Fluo-4 (AID 434979); conditions: Fluo-4 calcium flux, at 10 µM, serotonin added at its EC20 dose; active compounds read high
[16] = calcium flux activation in mu-opioid HEK293 cells, confirmation, counter-screen for TRPC4 activator project, cell-based, HEK293 mu-opioid receptor line (AID 449723;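 active = hit in primary screen, with calcium signal over 5 SD above buffer well mean in both duplicates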;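 note: counter screen cells carry the mu-opioid receptor alone and lack TRPC4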); conditions: Fluo-4 calcium fluorescence, at 10 µM; active compounds read high
[17] = calcium flux enhancement in mu-opioid HEK293 cells, confirmation, counter-screen for TRPC4 allosteric potentiator project, cell-based, HEK293 mu-opioid receptor line (AID 449724;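 active = calcium signal rise more than 3 SD above the low-dose agonist control mean, in both duplicate plates and the primary screen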); conditions: Fluo-4 calcium flux, at 10 µM, compound added before EC20 DAMGO stimulus; active compounds read high

## Cc1ccc(C(=O)OCCN2CCN(c3ncc(C(F)(F)F)cc3Cl)CC2)cc1
[1]
  outcome: inactive
[2]
  outcome: inactive
[3]
  outcome: inactive
[4]
  potentiation: 9% (active)
[5]
  outcome: inactive
[6]
  outcome: inactive
[7]
  outcome: inactive
[8]
  outcome: inactive
[9]
  outcome: inactive
[10]
  outcome: inactive
[11]
  outcome: inactive
[12]
  outcome: inactive
[13]
  outcome: inactive
[14]
  outcome: inactive
[15]
  potentiation: 14.3% (active)
[16]
  outcome: inactive
[17]
  outcome: inactive

## C=CCn1c(SCCN2CCCC2)nc2c([nH]c3ccccc32)c1=O
[1]
  outcome: inactive
[2]
  outcome: inactive
[3]
  potentiation: 21% (active)
[4]
  outcome: inactive
[5]
  outcome: inactive
[6]
  outcome: inactive
[7]
  outcome: inactive
[8]
  outcome: inactive
[9]
  outcome: inactive
[10]
  outcome: inactive
[11]
  outcome: inactive
[12]
  outcome: inactive
[13]
  outcome: inactive
[14]
  outcome: inactive
[15]
  outcome: inactive
[16]
  outcome: inactive
[17]
  outcome: inactive

## CC[n+]1c(/C=C/Nc2ccccc2)sc2ccccc21
[1]
  outcome: inactive
[2]
  outcome: inactive
[3]
  outcome: inactive
[4]
  outcome: inactive
[5]
  outcome: inactive
[6]
  outcome: inactive
[7]
  outcome: inactive
[8]
  outcome: inactive
[9]
  outcome: inactive
[10]
  outcome: inactive
[11]
  outcome: inactive
[12]
  outcome: inactive
[13]
  outcome: inactive
[14]
  outcome: inactive
[15]
  outcome: inactive
[16]
  outcome: inactive
[17]
  outcome: inactive

## CN1CCCN(Cc2cccc3ccccc23)CC1
[1]
  outcome: inactive
[2]
  outcome: inactive
[3]
  potentiation: 34% (active)
[4]
  outcome: inactive
[5]
  outcome: inactive
[6]
  outcome: inactive
[7]
  outcome: inactive
[8]
  outcome: inactive
[9]
  outcome: inactive
[10]
  outcome: inactive
[11]
  outcome: inactive
[12]
  outcome: inactive
[13]
  outcome: inactive
[14]
  outcome: inactive
[15]
  potentiation: 28.3% (active)
[16]
  outcome: inactive
[17]
  outcome: inactive

## O=c1[nH]ncc(N2CCN(Cc3ccccc3)CC2)c1Cl
[1]
  outcome: inactive
[2]
  outcome: inactive
[3]
  outcome: inactive
[4]
  outcome: inactive
[5]
  outcome: inactive
[6]
  outcome: inactive
[7]
  outcome: inactive
[8]
  outcome: inactive
[9]
  outcome: inactive
[10]
  outcome: inactive
[11]
  outcome: inactive
[12]
  outcome: inactive
[13]
  outcome: inactive
[14]
  outcome: inactive
[15]
  outcome: inactive
[16]
  outcome: inactive
[17]
  outcome: inactive

## N=c1c(C(=O)NCc2ccc(F)cc2)cc2c(=O)n3ccccc3nc2n1Cc1ccco1
[1]
  outcome: inactive
[2]
  outcome: inactive
[3]
  outcome: inactive
[4]
  potentiation: 17% (active)
[5]
  outcome: inactive
[6]
  outcome: inactive
[7]
  outcome: inactive
[8]
  outcome: inactive
[9]
  outcome: inactive
[10]
  outcome: inactive
[11]
  outcome: inactive
[12]
  outcome: inactive
[13]
  outcome: inactive
[14]
  outcome: inactive
[15]
  outcome: inactive
[16]
  outcome: inactive
[17]
  outcome: inactive

## CCCCCCc1cc2cc(-c3nnc(-c4ccccc4O)o3)c(=O)oc2cc1O
[1]
  outcome: inactive
[2]
  outcome: inactive
[3]
  outcome: inactive
[4]
  potentiation: 15% (active)
[5]
  outcome: inactive
[6]
  outcome: inactive
[7]
  outcome: inactive
[8]
  outcome: inactive
[9]
  outcome: inactive
[10]
  outcome: inactive
[11]
  outcome: inactive
[12]
  outcome: inactive
[13]
  outcome: inactive
[14]
  outcome: inactive
[15]
  potentiation: 35.3% (active)
[16]
  outcome: inactive
[17]
  activation: 1460% (active)

## O=C(CCN1CCN(Cc2ccccc2)CC1)Nc1cccc(Br)c1
[1]
  outcome: inactive
[2]
  outcome: inactive
[3]
  potentiation: 21% (active)
[4]
  outcome: inactive
[5]
  outcome: inactive
[6]
  outcome: inactive
[7]
  outcome: inactive
[8]
  outcome: inactive
[9]
  outcome: inactive
[10]
  outcome: inactive
[11]
  outcome: inactive
[12]
  outcome: inactive
[13]
  outcome: inactive
[14]
  outcome: inactive
[15]
  outcome: inactive
[16]
  outcome: inactive
[17]
  outcome: inactive

## CC(C)c1cccc(OCCCCN(C)C)c1
[1]
  outcome: inactive
[2]
  outcome: inactive
[3]
  potentiation: 9% (active)
[4]
  potentiation: 20% (active)
[5]
  outcome: inactive
[6]
  outcome: inactive
[7]
  outcome: inactive
[8]
  outcome: inactive
[9]
  outcome: inactive
[10]
  outcome: inactive
[11]
  outcome: inactive
[12]
  outcome: inactive
[13]
  outcome: inactive
[14]
  outcome: inactive
[15]
  potentiation: 16.2% (active)
[16]
  outcome: inactive
[17]
  outcome: inactive

## Cc1cc(C)c(S(=O)(=O)N2CCN(C)CC2)c(C)c1
[1]
  outcome: inactive
[2]
  outcome: inactive
[3]
  potentiation: 9% (active)
[4]
  outcome: inactive
[5]
  outcome: inactive
[6]
  outcome: inactive
[7]
  outcome: inactive
[8]
  outcome: inactive
[9]
  outcome: inactive
[10]
  outcome: inactive
[11]
  outcome: inactive
[12]
  outcome: inactive
[13]
  outcome: inactive
[14]
  outcome: inactive
[15]
  potentiation: 12.4% (active)
[16]
  outcome: inactive
[17]
  outcome: inactive

## CCc1cc2c3c(c(=O)oc2cc1OCC(=O)OC)CCCC3
[1]
  outcome: inactive
[2]
  outcome: inactive
[3]
  outcome: inactive
[4]
  outcome: inactive
[5]
  outcome: inactive
[6]
  outcome: inactive
[7]
  outcome: inactive
[8]
  outcome: inactive
[9]
  outcome: inactive
[10]
  outcome: inactive
[11]
  outcome: inactive
[12]
  outcome: inactive
[13]
  outcome: inactive
[14]
  outcome: inactive
[15]
  outcome: inactive
[16]
  outcome: inactive
[17]
  outcome: inactive

## CC(C)(C)NCc1cc(Cl)ccc1OCc1cccs1
[1]
  outcome: inactive
[2]
  outcome: inactive
[3]
  outcome: inactive
[4]
  outcome: inactive
[5]
  outcome: inactive
[6]
  outcome: inactive
[7]
  outcome: inactive
[8]
  outcome: inactive
[9]
  outcome: inactive
[10]
  outcome: inactive
[11]
  outcome: inactive
[12]
  outcome: inactive
[13]
  outcome: inactive
[14]
  outcome: inactive
[15]
  outcome: inactive
[16]
  outcome: inactive
[17]
  outcome: inactive

## OCCN(CCO)c1ncnc2c1sc1nc(N3CCOCC3)c3c(c12)CCCC3
[1]
  outcome: inactive
[2]
  outcome: inactive
[3]
  outcome: inactive
[4]
  potentiation: 10% (active)
[5]
  outcome: inactive
[6]
  outcome: inactive
[7]
  outcome: inactive
[8]
  outcome: inactive
[9]
  outcome: inactive
[10]
  outcome: inactive
[11]
  outcome: inactive
[12]
  outcome: inactive
[13]
  outcome: inactive
[14]
  outcome: inactive
[15]
  potentiation: 27.8% (active)
[16]
  outcome: inactive
[17]
  outcome: inactive

## CNC(=S)NNC(=O)c1cccn(Cc2cccc(C(F)(F)F)c2)c1=O
[1]
  outcome: inactive
[2]
  outcome: inactive
[3]
  outcome: inactive
[4]
  potentiation: 14% (active)
[5]
  outcome: inactive
[6]
  outcome: inactive
[7]
  outcome: inactive
[8]
  outcome: inactive
[9]
  outcome: inactive
[10]
  outcome: inactive
[11]
  outcome: inactive
[12]
  outcome: inactive
[13]
  outcome: inactive
[14]
  outcome: inactive
[15]
  outcome: inactive
[16]
  outcome: inactive
[17]
  outcome: inactive

## CC(=O)c1ccc(N2CCN(c3ccc(S(=O)(=O)NCCCN(C)C)cc3[N+](=O)[O-])CC2)cc1
[1]
  outcome: inactive
[2]
  outcome: inactive
[3]
  potentiation: 12% (active)
[4]
  potentiation: 19% (active)
[5]
  outcome: inactive
[6]
  outcome: inactive
[7]
  outcome: inactive
[8]
  outcome: inactive
[9]
  outcome: inactive
[10]
  outcome: inactive
[11]
  outcome: inactive
[12]
  outcome: inactive
[13]
  outcome: inactive
[14]
  outcome: inactive
[15]
  potentiation: 14.6% (active)
[16]
  outcome: inactive
[17]
  outcome: inactive

Source: PubChem BioAssay
